Compound activity as filed in PubChem BioAssay.
Shown are actives, neighbours in structure and some others; about 19% of the full set was active somewhere.
HT1080NT lethal = kills 2HG-producing HT-1080-NT fibrosarcoma cells. HT-1080-NT fibrosarcoma viability, CellTiter-Glo ATP luminescence, 48 h. Potency, µM (series often up to 46.1 µM), inactives show at the top dose activity, negative = less viability, most hits filed as cytotoxic. 360,000 compounds, 1.6% hits. AID 686970;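 note: NT is the 2HG producing partner of a matched IDH1 knockdown line; potency is the fitted concentration of half-maximal effect; 0% = DMSO-treated cells and -100% = media-only wells without cells; nearly all actives have a fitted effect of over 55% in size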
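Toxicity toward the 2HG-producing NT line was scored as %Activity, normalised to DMSO and no-cell wells, from CellTiter-Glo luminescence after 48 hours' treatment.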
uPA generation = blocks generation of uPA at the cell surface. cell surface uPA generation assay, qHTS. Potency, µM (doses to about 38.3 µM), for the others: at the highest dose activity change, negative = inhibition, most hits filed as inhibitors. 330,000 compounds, 0.31% hits; active = well fitted inhibition curve with a large enough effect; inconclusive = small, poorly fitted or top-dose-only effect; inactive = no such curve, though single readings can be large or run the other way; tested in mouse RAW 264.7 cells; note: potency is the fitted concentration of half-maximal effect; nearly all actives have a fitted effect of over 55% in size
TDP1 cell noCPT = qHTS for Inhibitors of human tyrosyl-DNA phosphodiesterase 1 (TDP1): qHTS in cells in absence of CPT. DT40 Tdp1-/- hTDP1 cells, no CPT, ATP luminescence, 48 h. Potency, µM (highest dose often 46.2 µM), for the others: at the highest dose activity change, negative = growth inhibition, usual class: inhibitors. 420,000 compounds, 15% hits. AID 686978, 2013; note: potency is the fitted concentration of half-maximal effect; nearly all actives have a fitted effect of over 55% in size
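Chicken DT40 Tdp1-/- cells stably complemented with human TDP1 were seeded at 400 cells/well with DMSO in place of 20 nM camptothecin. After compound pinning, cells grew at least 48 hr at 37 °C; viability read by CellTiter-Glo luminescence.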
DT40 TDP1 CPT = growth inhibition of DT40 Tdp1-/-;hTDP1 cells with camptothecin (screen for TDP1 inhibitors); chicken DT40 Tdp1-/-;hTDP1 cells + 20 nM CPT, ATP luminescence, 48 h; Potency, µM (doses to about 46.2 µM), without a hit: at the highest dose activity change, negative = growth inhibition, usual class: inhibitors; 420,000 compounds, 12% hits; note: potency is the fitted concentration of half-maximal effect; nearly all actives have a fitted effect of over 55% in size
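Chicken DT40 Tdp1-/- cells stably complemented with human TDP1 were seeded at 400 cells/well in medium containing 20 nM camptothecin, exposed to pin-transferred compounds, and grown at 37 °C for at least 48 hr. Viability was read as ATP luminescence.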
IL1B secr inh = blocks inflammasome-driven IL-1 beta release | THP-1 LPS/ATP IL-1B secretion, AlphaLISA, 16 h; active compounds read low | activity change, % at 57.5 µM | 360,000 compounds, 4.7% hits | AID 743279; in the data active = activity change below about -50%; inconclusive = mostly about -30% to -49%
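Secreted IL-1B measured by AlphaLISA bead assay after 16 h compound exposure of THP-1 cells; compounds (final up to 57.5 uM) added 1 h before LPS (250 ng/mL) and ATP (1.25 mM) stimulation; lower signal means less secretion.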
HT1080 IDH1KD tx = kills HT-1080 cells with IDH1 knockdown; AID 686971; Potency, µM (top dose mostly 46.1 µM), for the others: top-dose activity, negative = toxicity, most hits filed as cytotoxic; 360,000 compounds, 2% hits; HT-1080 IDH1 knockdown viability, ATP luminescence, 48 h;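 note: potency is the fitted concentration of half-maximal effect; 0% = DMSO wells and -100% = cell-free medium wells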
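Cytotoxicity counter-line: IDH1KD HT-1080, 48 h, CellTiter-Glo. Curves classed by r2, magnitude and activity.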
* hit, by the source's call; ? = inconclusive; . = no result shown; [ ] = remark or other dose. Unless noted, calls come from the whole dose curve; as a rule, active = well fitted curve in the direction sought with a large enough effect; inconclusive = small, poorly fitted or top-dose-only effect, or another doubt; inactive = no such curve, though single readings can be large; an effect the other way counts as inactive or inconclusive. Unless noted, % is set by controls: 0 for no effect and ±100 for the full control effect.

SMILES	HT1080NT lethal	uPA generation	TDP1 cell noCPT	DT40 TDP1 CPT	IL1B secr inh	HT1080 IDH1KD tx
CCc1nc2ccc(C(=O)NCCCN3CCCC3=O)cn2c1N(CC)C(C)=O	16%	.	-8%	2%	31	?
Cc1ccc(C)c(S(=O)(=O)N2CCN(C(=O)[C@@H](NC(=O)c3ccc(F)cc3)C(C)C)CC2)c1	-8%	-10%	21µM*	?	-6	-12%
CNS(=O)(=O)c1ccc2nc(NC(=O)c3ccc(N4C(=O)CCC4=O)cc3)sc2c1	-3%	0%	21µM*	?	13	1%
OC(c1ccccc1)(c1ccccc1)C1CCN(CCCOc2ccccc2Cl)CC1	21µM*	.	16µM*	21µM*	?	?
O=C(c1cccc(S(=O)(=O)N2CCOCC2)c1)N(CCO)Cc1ccccc1	7%	5%	0%	-23%	-13	9%
C=CCN1CCc2nc(N)sc2CC1	15%	21%	-2%	-23%	-4	9%
CN(C)S(=O)(=O)c1ccc(N2CCCC2)c(C(=O)N2CCN(S(=O)(=O)c3ccc(F)c(F)c3)CC2)c1	-1%	1%	-19%	-29%	9	-1%
COc1ccc(-n2nc(C(=O)Nc3cc(OC)c(OC)c(OC)c3)c(=O)n(C)c2=O)cc1	.	.	-28%	?	.	.
OCCN1CCN(c2ncnc3c2c(-c2ccccc2)cn3-c2ccc(Br)cc2)CC1	16µM*	12%	?	?	-83*	23µM*
Fc1cccc(Cc2c(-c3ccccc3)nc3ccc(Cl)cn23)c1	?	.	?	?	16	-22%
Cc1ccc(C)c(S(=O)(=O)NCc2ccncc2)c1	-12%	-2%	21µM*	?	28	?
COc1ccc(NC(=O)CCCCC#Cc2ccccc2)cc1	0%	-1%	15µM*	?	17	3%
CCOC(=O)COn1c(=O)c(-c2ccc(C)cc2)[n+]([O-])c2ccccc21	9%	-4%	-5%	-2%	7	6%
Cn1c(=O)n(Cc2ccccc2)c(=O)c2c1nc1n2CCCN1Cc1ccccc1	8%	-2%	?	?	0	14%
COc1cccc(/C=C/c2nc3ccccc3nc2/C=C/c2cccc(OC)c2OC)c1OC	.	.	2.8µM*	8.9µM*	.	.
O=C(c1sccc1Br)N1CCN(Cc2ccc3c(c2)OCO3)CC1	-1%	2%	?	-29%	-71*	-15%
COc1ccc(OC)c(NC(=O)Nc2cccc(OCc3cc(=O)n4cc(C)ccc4n3)c2)c1	.	.	18µM*	8.2µM*	.	.
COc1ccc(CN(C)C(=O)Cn2cnc3c(SC)nc(N)nc32)cc1OC	-2%	?	21µM*	15µM*	0	-7%
C/C(=N\Nc1cc(C)nc(NCc2ccccc2)n1)c1cccc([N+](=O)[O-])c1	6%	-2%	2.9µM*	8.2µM*	-16	0%
COc1ccc(/C(=C\C(=O)O)c2nccc3cc(OC)c(OC)cc23)cc1OC	.	.	-9%[9.04 µM]	9%[9.04 µM]	.	.
Cc1cc(C)c2nc(NNC(=O)c3cc(=O)c4ccccc4o3)sc2c1	-7%	19%	?	29µM*	-12	-11%
COC(=O)c1c(NC(=O)c2ccc(S(=O)(=O)N3CC(C)OC(C)C3)cc2)sc2c1CCN(C)C2 (configuration not stated)	-3%	.	?	?	17	-30%
O=C(Nc1cccc(-c2ccc(N3CCOCC3)nn2)c1)c1ccc(F)cc1F	10%	-5%	-21%	-6%	20	3%
CCOc1ccccc1CNC(=O)c1ccc2c(c1)sc1nc(-c3cccc(OC)c3)cn12	.	.	8.2µM*	8.2µM*	.	.
CSc1ccccc1OCc1cc(C(=O)N(C)Cc2ccncn2)no1	-7%	-2%	-16%	-16%	2	-1%
SMILES	HT1080NT lethal	uPA generation	TDP1 cell noCPT	DT40 TDP1 CPT	IL1B secr inh	HT1080 IDH1KD tx
CCN(CC)S(=O)(=O)c1ccc(S(=O)(=O)Nc2c(C)nn(C)c2C)cc1	16µM*	-7%	4.6µM*	6.5µM*	-11	?
CN1N=C(C(C)(C)C)CC1=O	?	-4%	0%	24%	.	18µM*
CC(C)NC(=O)N(C)C[C@H]1Oc2cc(C#Cc3ccc(F)cc3)ccc2S(=O)(=O)N([C@H](C)CO)C[C@H]1C	-4%	.	?	23µM*	-11	-11%
CCOC(=O)N1CCN(Cc2nc(N)nc(Nc3ccc(Oc4ccccc4)cc3)n2)CC1	16µM*	-12%	16µM*	?	-27	?
COc1cc(C(=O)NCCc2csc(-c3ccc(Cl)cc3)n2)cc(OC)c1OC	.	.	21µM*	?	.	.
Cc1c(C#N)c(O)n(CCO)c(=O)c1N=Nc1ccc2c(c1)COC2=O	-5%	-5%	?	-10%	-57*	0%
COc1ccc(N2CCN(c3ncnc4scc(-c5ccccc5)c34)CC2)cc1	?	-3%	16µM*	-15%	?	?
COc1cccc(-c2noc(CCCC(=O)Nc3ccc(C(N)=O)cc3)n2)c1	-5%	3%	?	?	89	14%
CN(C1(C)CCS(=O)(=O)C1)S(=O)(=O)c1ccc2ccccc2c1 (configuration not stated)	-7%	-4%	-23%	-12%	?	-2%
Cc1ccc(NC(=O)CCN2CCC(Cc3ccccc3)CC2)cc1	?	8%	?	8%	-82*	?
Cc1ccc(NC(=O)CCN2CCN(C/C=C/c3ccccc3)CC2)cc1	-25%	-1%	?	?	?	-26%
CCOc1ccc2oc(C(=O)N(Cc3nnc(-c4ccccc4Cl)o3)C3CC3)c(C)c2c1	3%	-2%	23µM*	?	-4	4%
Cc1ccc(NC(=O)C(Cc2ccccc2)NS(=O)(=O)c2ccc3c(c2)c(=O)n(C)c(=O)n3C)cc1 (configuration not stated)	.	.	?	16µM*	.	.
COc1ccc(NC(=O)/C=C/c2cc(OC)c(OC)c(OC)c2)cn1	7%	0%	14%	0%	0	2%
CN(CC(=O)NCCc1ccc(F)cc1)Cc1ccc(Br)cc1	-15%	0%	?	-6%	-59*	-11%
O=C(N1CCN=C1SCc1cccnc1)C12CC3CC(CC(C3)C1)C2	-24%	-4%	15µM*	?	.	-23%
CNc1cncc(-c2cc(C)c(O)c(C)c2)n1	?	.	6.5µM*	4.1µM*	-26	?
